In the supplement of paper PMC9492666:
Where a name gives a salt, the structure may show the parent alone.

Experiments:
HCC1937 = assay: relative cell viability, compound + RSL3, vs DMSO (fraction of DMSO control); higher = less growth inhibition; details: 72 h
MDA-MB-231 = assay: as above; details: 72 h
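Note: breast cancer cell viability read out with the CCK-8 kit after co-treatment of each compound with the ferroptosis inducer RSL3.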

SMILES | relative cell viability (HCC1937) | relative cell viability (MDA-MB-231)
NC(CO)C(=O)O (racemic) [DL-Serine] + COC(=O)c1ccc([C@H]2c3[nH]c4ccccc4c3C[C@H](C(=O)OC)N2C(=O)CCl)cc1 [RSL3] | 0.399 | 0.594
CC(C)c1onc(-c2c(Cl)cccc2Cl)c1COc1ccc(/C=C/c2cccc(C(=O)O)c2)c(Cl)c1 + COC(=O)c1ccc([C@H]2c3[nH]c4ccccc4c3C[C@H](C(=O)OC)N2C(=O)CCl)cc1 [RSL3] | 0.874 | 0.699
CC(C)(O)c1ccccc1CC[C@@H](SCC1(CC(=O)O)CC1)c1cccc(/C=C/c2ccc3ccc(Cl)cc3n2)c1 [Montelukast] + COC(=O)c1ccc([C@H]2c3[nH]c4ccccc4c3C[C@H](C(=O)OC)N2C(=O)CCl)cc1 [RSL3] | 0.589 | 0.484
COc1c(/C=C/C(=O)c2ccc(O)cc2)ccc(O)c1CC=C(C)C + COC(=O)c1ccc([C@H]2c3[nH]c4ccccc4c3C[C@H](C(=O)OC)N2C(=O)CCl)cc1 [RSL3] | 0.579 | 0.585
CCN(CC)C(=O)N1CCN(C)CC1 [Diethylcarbamazine citrate] + COC(=O)c1ccc([C@H]2c3[nH]c4ccccc4c3C[C@H](C(=O)OC)N2C(=O)CCl)cc1 [RSL3] | 0.61 | 0.581
O=C1C(SCCO)=C(SCCO)C(=O)c2ccccc21 + COC(=O)c1ccc([C@H]2c3[nH]c4ccccc4c3C[C@H](C(=O)OC)N2C(=O)CCl)cc1 [RSL3] | 0.388 | 0.925
O=C(Nc1cnccc1Cl)N1CCN(Cc2ccc3c(c2)OC(F)(F)O3)CC1 + COC(=O)c1ccc([C@H]2c3[nH]c4ccccc4c3C[C@H](C(=O)OC)N2C(=O)CCl)cc1 [RSL3] | 0.338 | 0.568
CC[C@H](C)C(=O)O[C@H]1C[C@@H](C)C=C2C=C[C@H](C)[C@H](CC[C@@H]3C[C@@H](O)CC(=O)O3)[C@H]21 [Lovastatin] + COC(=O)c1ccc([C@H]2c3[nH]c4ccccc4c3C[C@H](C(=O)OC)N2C(=O)CCl)cc1 [RSL3] | 0.867 | 0.491
Cc1ccc(Oc2nc3cc(-c4ccc(-c5ccccc5)cc4)c(Cl)cc3[nH]2)cc1C(=O)O + COC(=O)c1ccc([C@H]2c3[nH]c4ccccc4c3C[C@H](C(=O)OC)N2C(=O)CCl)cc1 [RSL3] | 0.538 | 0.6
O=C(O)CCn1c2c(c3ccccc31)C[C@H](NS(=O)(=O)c1ccc(F)cc1)CC2 [Ramatroban] + COC(=O)c1ccc([C@H]2c3[nH]c4ccccc4c3C[C@H](C(=O)OC)N2C(=O)CCl)cc1 [RSL3] | 0.41 | 0.554
C=C(C)[C@@H]1CC[C@]2(C)CC[C@]3(C)[C@H](CC[C@@H]4[C@@]5(C)CCC(=O)C(C)(C)[C@@H]5CC[C@]43C)[C@@H]12 + COC(=O)c1ccc([C@H]2c3[nH]c4ccccc4c3C[C@H](C(=O)OC)N2C(=O)CCl)cc1 [RSL3] | 0.595 | 0.688
Cc1c(C)c2c(c(C)c1O)CCC(C)(COc1ccc(CC3SC(=O)NC3=O)cc1)O2 (centres undefined) [Troglitazone] + COC(=O)c1ccc([C@H]2c3[nH]c4ccccc4c3C[C@H](C(=O)OC)N2C(=O)CCl)cc1 [RSL3] | 0.431 | 0.686
CCCc1cc(-c2nc(-c3ccc(C)cc3)cs2)ccn1 [Fatostatin] + COC(=O)c1ccc([C@H]2c3[nH]c4ccccc4c3C[C@H](C(=O)OC)N2C(=O)CCl)cc1 [RSL3] | 0.269 | 0.715
CC(C)CCC[C@@H](C)[C@H]1CC[C@H]2[C@@H]3CC=C4C[C@@H](O)CC[C@]4(C)[C@H]3CC[C@]12C [Cholesterol] + COC(=O)c1ccc([C@H]2c3[nH]c4ccccc4c3C[C@H](C(=O)OC)N2C(=O)CCl)cc1 [RSL3] | 0.8 | 0.611
Cc1cccc(Nc2cc(Cl)nc(SCC(=O)O)n2)c1C [Pirinixic Acid] + COC(=O)c1ccc([C@H]2c3[nH]c4ccccc4c3C[C@H](C(=O)OC)N2C(=O)CCl)cc1 [RSL3] | 0.603 | 0.495
O=P(O)(O)OC(CO)CO [β-Glycerol phosphate disodium salt pentahydrate] + COC(=O)c1ccc([C@H]2c3[nH]c4ccccc4c3C[C@H](C(=O)OC)N2C(=O)CCl)cc1 [RSL3] | 0.343 | 0.56
CC(C)c1c(C(=O)Nc2ccccc2)c(-c2ccccc2)c(-c2ccc(F)cc2)n1CC[C@@H](O)C[C@@H](O)CC(=O)O [Atorvastatin Calcium] + COC(=O)c1ccc([C@H]2c3[nH]c4ccccc4c3C[C@H](C(=O)OC)N2C(=O)CCl)cc1 [RSL3] | 0.571 | 0.385
